Here are results for 48 compounds from PubChem BioAssay AID504333 (National Center for Advancing Translational Sciences (NCATS), 2011).

Molecules are shown by their SMILES. Screen size: about 360,000 compounds; about 16,000 (4.4%) were called active. Another 9% or so got no clear call; they are omitted. This excerpt belongs to a sample that is enriched for actives. Unmarked numbers belong to inactive results. Calls come from the whole dose curve; as a rule, active = well fitted inhibition curve with a large enough effect; inconclusive = small, poorly fitted or top-dose-only effect; inactive = no such curve, though single readings can be large or run the other way.
% is set by controls: 0 for no effect and ±100 for the full control effect; potency is the fitted concentration of half-maximal effect.

Chain of Bromodomain adjacent to zinc finger domain protein 2B (Homo sapiens) (Q9UIF8 whole entry, looked up, the tested form may be a part): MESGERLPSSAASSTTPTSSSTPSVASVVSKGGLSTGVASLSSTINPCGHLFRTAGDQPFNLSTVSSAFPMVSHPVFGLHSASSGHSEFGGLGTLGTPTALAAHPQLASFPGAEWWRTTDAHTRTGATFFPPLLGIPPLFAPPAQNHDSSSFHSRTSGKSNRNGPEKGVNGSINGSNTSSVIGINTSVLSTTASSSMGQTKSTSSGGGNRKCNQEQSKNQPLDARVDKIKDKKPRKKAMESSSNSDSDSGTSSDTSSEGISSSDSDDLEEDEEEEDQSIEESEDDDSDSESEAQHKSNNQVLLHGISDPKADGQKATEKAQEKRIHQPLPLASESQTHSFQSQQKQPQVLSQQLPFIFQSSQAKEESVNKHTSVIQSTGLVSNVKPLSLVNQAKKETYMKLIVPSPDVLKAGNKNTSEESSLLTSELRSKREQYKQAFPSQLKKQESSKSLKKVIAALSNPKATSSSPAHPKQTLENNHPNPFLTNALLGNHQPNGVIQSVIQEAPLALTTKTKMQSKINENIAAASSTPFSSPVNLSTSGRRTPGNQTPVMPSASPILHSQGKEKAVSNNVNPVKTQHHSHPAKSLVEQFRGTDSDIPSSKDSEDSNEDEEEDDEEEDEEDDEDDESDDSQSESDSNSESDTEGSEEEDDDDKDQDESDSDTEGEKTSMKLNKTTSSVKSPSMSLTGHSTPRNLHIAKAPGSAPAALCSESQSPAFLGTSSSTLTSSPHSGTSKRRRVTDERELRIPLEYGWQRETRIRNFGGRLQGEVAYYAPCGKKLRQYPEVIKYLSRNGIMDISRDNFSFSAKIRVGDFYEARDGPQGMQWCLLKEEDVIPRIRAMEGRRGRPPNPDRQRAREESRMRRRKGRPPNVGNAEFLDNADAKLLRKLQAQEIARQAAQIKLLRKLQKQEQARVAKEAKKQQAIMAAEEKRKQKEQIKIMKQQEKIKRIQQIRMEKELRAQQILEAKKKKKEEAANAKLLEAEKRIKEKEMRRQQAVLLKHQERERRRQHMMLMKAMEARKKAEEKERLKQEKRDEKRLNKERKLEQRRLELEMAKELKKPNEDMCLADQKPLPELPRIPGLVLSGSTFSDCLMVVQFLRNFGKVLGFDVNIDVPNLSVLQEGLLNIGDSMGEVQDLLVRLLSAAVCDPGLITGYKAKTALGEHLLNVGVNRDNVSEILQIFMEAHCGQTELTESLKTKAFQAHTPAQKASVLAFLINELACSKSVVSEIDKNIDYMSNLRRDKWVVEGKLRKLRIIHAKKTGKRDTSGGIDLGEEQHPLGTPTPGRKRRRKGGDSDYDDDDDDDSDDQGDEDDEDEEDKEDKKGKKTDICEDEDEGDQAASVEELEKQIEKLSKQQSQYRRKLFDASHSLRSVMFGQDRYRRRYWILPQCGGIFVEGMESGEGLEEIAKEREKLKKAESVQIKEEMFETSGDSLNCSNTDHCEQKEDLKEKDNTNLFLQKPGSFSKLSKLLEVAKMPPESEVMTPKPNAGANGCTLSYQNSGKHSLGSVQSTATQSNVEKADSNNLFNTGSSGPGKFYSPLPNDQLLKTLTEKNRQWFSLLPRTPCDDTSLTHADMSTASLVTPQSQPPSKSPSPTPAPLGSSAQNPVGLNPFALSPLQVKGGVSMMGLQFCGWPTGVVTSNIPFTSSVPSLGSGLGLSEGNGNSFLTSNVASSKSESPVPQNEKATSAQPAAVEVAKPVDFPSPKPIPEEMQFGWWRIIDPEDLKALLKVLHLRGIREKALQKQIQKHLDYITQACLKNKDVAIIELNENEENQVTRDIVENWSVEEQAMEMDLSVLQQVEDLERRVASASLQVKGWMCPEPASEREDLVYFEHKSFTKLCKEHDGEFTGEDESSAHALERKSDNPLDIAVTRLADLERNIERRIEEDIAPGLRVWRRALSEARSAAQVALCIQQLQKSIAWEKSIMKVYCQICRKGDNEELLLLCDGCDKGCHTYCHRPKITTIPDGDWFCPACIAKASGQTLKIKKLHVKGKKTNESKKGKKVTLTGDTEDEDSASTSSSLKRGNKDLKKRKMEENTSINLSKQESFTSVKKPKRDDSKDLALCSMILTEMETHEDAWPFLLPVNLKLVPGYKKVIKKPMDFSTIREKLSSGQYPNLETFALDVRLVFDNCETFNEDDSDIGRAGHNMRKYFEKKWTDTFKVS

This assay deals with Bromodomain adjacent to zinc finger domain protein 2B (Homo sapiens) (UniProt Q9UIF8). The assay can be described thus: qHTS Assay for Inhibitors of BAZ2B. Note: nearly all actives have a fitted effect of over 60% in size. As to conditions: AlphaScreen BAZ2B-H3K14Ac peptide displacement; series mostly up to 114 µM; activity change, negative = inhibition: at the top concentration. Put shortly:
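AlphaScreen displacement of biotin-H3(5-23)K14Ac peptide (50 nM final) from BAZ2B (50 nM final) in PBS pH 7.4, 0.01% Tween-20; complex preformed 30 min RT, then compounds (top 110 uM) 30 min RT, beads 20 min dark.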
On to `COc1ccccc1N1CCN(C(CNC(=O)C(=O)NCc2ccc(C)cc2)c2cccnc2)CC1` (stereo not drawn), for which the “activity change, negative = inhibition” value was -3.79%. `O=C(c1ccccc1F)N1CCC(c2nc3c(nnn3Cc3cccc(F)c3)c(=O)[nH]2)CC1`: the “activity change, negative = inhibition” value is -3.32%. Consider `O=C(C1=C(O)C(=O)N(CCOCCO)C1c1ccccn1)c1cccs1` (stereo not drawn), for which the Potency is 50.1 µM (active).

Turning to `CCC(=O)N1c2ccccc2CC1C(=O)N1CCN(c2cccc(OC)c2)CC1` (stereo not drawn), the “activity change, negative = inhibition” value is -5.26%. Consider `CCOC(=O)CCCNC(=O)COC(=O)/C=C/c1ccc2c(c1)OCO2`, for which the “activity change, negative = inhibition” value was -8.04%.

As to `CCc1ccccc1NC(=O)N1CCN(C(=O)c2nsc3ccccc23)CC1`, the “activity change, negative = inhibition” value is 9.41%. As to `Cc1ccc(CNC(=O)CSC2=Nc3ccccc3C3=NC(C)C(=O)N23)cc1` (stereo not drawn), the “activity change, negative = inhibition” value is -9.55%. Consider `O=C(NCc1ccc(F)cc1)c1ccc(Cn2c(SCc3ccc(F)cc3)nc3cccnc32)cc1`, for which the “activity change, negative = inhibition” value is 1.21%. In the case of `CC(C)c1c(O)nc(SCCOc2ccc(Cl)cc2)[nH]c1=O`, the “activity change, negative = inhibition” value was -22.7%.

Regarding `COc1ccc(NC(=S)NCC2CCN(c3ccc(OC)cc3)C2)cc1` (stereo not drawn), the Potency was 31.6 µM (active).

`Cc1ccccc1Nc1c(-c2ccccc2)nc2ncccn12`: the “activity change, negative = inhibition” value is -5.09%. In the case of `Cn1nnnc1SCCCNCc1ccc(Cl)cc1`, the “activity change, negative = inhibition” value is 0.215%. On to `Cc1ccc(C2=N/C(=C\c3ccc(OS(=O)(=O)c4ccc(C)cc4)cc3)C(=O)O2)cc1`, for which the “activity change, negative = inhibition” value is -4%. With `CC1CCN(S(=O)(=O)c2ccc3c(c2)N(CC(=O)NCc2ccccc2Cl)C(=O)CO3)CC1`, the “activity change, negative = inhibition” value was -6.03%. In the case of `COc1cc(Cl)c(C)cc1NC(=O)CCc1nc2cccnc2n1Cc1cccs1`, the “activity change, negative = inhibition” value was -18%. Consider `Cc1nc2c(c(=O)n1Cc1ccco1)c1nc3ccccc3nc1n2Cc1ccccc1`, for which the Potency is 56.2 µM (active).

As for `COc1ccc(CCNc2ncnc3onc(-c4ccc(Cl)cc4)c23)c(OC)c1`, the “activity change, negative = inhibition” value is 12.3% [at 57.1 µM]. Consider `Cc1ccc(NC(=O)c2cccnc2C(=O)Nc2ccc(C)cc2)cc1`, for which the “activity change, negative = inhibition” value is -9.55%. Regarding `CCOC(=O)CSC1=Nc2ccccc2C2=NC(CCC(=O)NCc3ccc(F)cc3)C(=O)N12` (stereo not drawn), the “activity change, negative = inhibition” value is 0.0886%. In the case of `CCC(C(=O)Nc1cccc(Cl)c1C)n1nc(-c2ccc(C)cc2)ccc1=O` (stereo not drawn), the “activity change, negative = inhibition” value is -22.7%. On to `O=C(O)C1=C[C@H](c2cccs2)C[C@H](OCCCCO)O1`, for which the Potency was 79.4 µM (active).

Turning to `O=C(Nc1ccc(F)cc1F)c1ccc2c(=O)n3c(nc2c1)CCCCC3`, the “activity change, negative = inhibition” value was -1.2%. Take `Cn1c(=O)c(=O)n(C)c2cc(NC(=O)c3ccccc3Br)ccc21`: the “activity change, negative = inhibition” value is 0.887%.

On to `CN(CC#CCC(c1ccccc1)c1ccccc1)C(C)(C)C`, for which the “activity change, negative = inhibition” value is -34.8%. With `CN(C)C(=O)c1nc2ccc(Cl)cn2c1CN1CCN(c2ncccn2)CC1`, the “activity change, negative = inhibition” value was 4.33%. Turning to `Nc1ccc(S(=O)(=O)NC(=O)c2ccccc2)cc1`, the “activity change, negative = inhibition” value was -4.92%. Take `COc1cccc2c1cc1c(=O)n(CC(=O)N3CCN(c4ccccc4)CC3)nc(C)n12`: the “activity change, negative = inhibition” value is 0.516%. With `COc1ccc(N2CCN(C(=O)/C(C#N)=C/c3ccccc3)CC2)cc1`, the Potency was 50.1 µM (active).

Regarding `CC(=O)N1CCN(CC(=O)Nc2ccc(C)c(F)c2)CC1`, the Potency was 44.7 µM (active). Turning to `CC(C)(C)OC(=O)N1CCC(NC(=O)c2[nH]cnc2C(=O)N[C@@H](Cc2ccccc2)C(=O)OCc2ccccc2)CC1`, the “activity change, negative = inhibition” value is -15.2%.

As for `COc1cc(-c2nnc(NC(=O)C3=COCCO3)o2)cc(OC)c1OC`, the Potency is 39.8 µM (active). On to `CCNCCC(=O)N1c2ccccc2Sc2ccc(NC(=O)OCC)cc21`, for which the “activity change, negative = inhibition” value is 6.36%. `COc1cc(OC)c(C(=O)Nc2ccc(N(C)C)cc2)cc1OC`: the Potency was 50.1 µM (active). `COc1ccccc1N1CCN(c2ncnc3onc(-c4ccc(F)cc4)c23)CC1`: the “activity change, negative = inhibition” value was 3.92% [at 57.1 µM]. Take `CC(=O)c1ccc(NS(=O)(=O)c2ccc(-c3cc(C)no3)s2)cc1`: the “activity change, negative = inhibition” value is -3.44%.

Turning to `O=C(NC1CC(=O)N(c2ccc(F)cc2)C1)C1CCCCC1` (stereo not drawn), the “activity change, negative = inhibition” value was 0.429%. The same measure, in the same setting: next, `CN(C)CCCNC(=S)NCc1ccc(Cl)cc1`: 11.6%; `COc1cc(CN(C(=O)c2ccccc2Br)c2ccccn2)cc(OC)c1OC`: -18.4%; `O=C(NCCCn1ccnc1)c1cc(-c2ccccc2)on1`: -27.5%. Take `COC(=O)c1c(NC(=O)C(C)Oc2ccc(Cl)c(C)c2)sc(C)c1C` (stereo not drawn): the “activity change, negative = inhibition” value was 59.2%. On to `Cc1ccc(-n2c(C)cc(/C=N\NC(=O)CC(=O)NC(C)C)c2C)cc1`, for which the “activity change, negative = inhibition” value is -37.5%. Regarding `Cc1ccc(NC2=NC(c3ccccc3)n3c(nc(C)cc3=O)N2)cc1` (stereo not drawn), the “activity change, negative = inhibition” value was 12.2%. `COc1ccc(-c2nn3c(=O)cc(CN4CCN(C(=O)c5ccc(OC)c(OC)c5)CC4)nc3s2)cc1`: the “activity change, negative = inhibition” value was 1.38%. As for `CC(C)c1ccc(NC(=O)CN(C)S(=O)(=O)c2ccc3c(c2)c(=O)n(C)c(=O)n3C)cc1`, the “activity change, negative = inhibition” value was -2.58%.

With `Cc1c(OC(C)C(=O)N[C@@H](Cc2ccccc2)C(=O)O)ccc2c3c(c(=O)oc12)CCCC3` (stereo partly drawn), the “activity change, negative = inhibition” value was 4.24%. The same measure, in the same setting: next, `N/C(=N\OC(=O)c1ccc([N+](=O)[O-])cc1)c1ccccn1`: -10.2%. For `c1ccc2sc(NN=C3CCCC3)nc2c1`, the “activity change, negative = inhibition” value was 1.97%. Consider `CCc1nnc(NC(=O)c2nc3nccc(C)n3n2)s1`, for which the Potency is 70.8 µM (active).
